Data on 17 compounds can be found in PubChem BioAssay (NCATS).

Results filed as inconclusive are left out. Unmarked numbers belong to inactive results. Activity calls are given as the source filed them. Calls come from the whole dose curve; as a rule, active = well fitted curve in the direction sought with a large enough effect; inconclusive = small, poorly fitted or top-dose-only effect, or another doubt; inactive = no such curve, though single readings can be large; an effect the other way counts as inactive or inconclusive.

The nature of test [1]: Quantitative highthroughput screen to assess conditional lethalithy of NOMO1 cells grown in RPMI1640 with untreated serum (RPMI+s) (AID 1963876).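 Note: 100% = DMSO wells and 0% = empty wells without cells; nearly all actives have a fitted effect of over 35% in size.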 Put shortly:
(§1)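 Each medium arm—HPLM with 10% dialyzed FBS, or RPMI1640 with 5 mM glucose and 10% untreated or dialyzed FBS—was screened against an 11-point, 3-fold compound titration for 48 h at 37 °C, with CellTiter-Glo luminescence as endpoint.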

A short description of test [2]: Quantitative highthroughput screen to assess conditional lethalithy of NOMO1 cells grown in RPMI1640 with dialyzed fetal bovine serum (RPMI+ds) (AID 1963877).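 Note: series mostly up to about 46 µM; 100% = DMSO control wells and 0% = empty wells; nearly all actives have a fitted effect of over 30% in size.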 In a few lines:
as §1

A short description of test [3]: Quantitative highthroughput screen to assess conditional lethalithy of NOMO1 cells grown in Human Plasma-Like Medium with dialyzed fetal bovine serum (HPLM+ds) (AID 1963878).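 Note: 100% = DMSO wells and 0% = empty wells on each plate; nearly all actives have a fitted effect of over 35% in size.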 Put shortly:
as §1

Test [4] in a line: Quantitative highthroughput screen to assess conditional lethalithy of P12 Ichikawa cells grown in Human Plasma-Like Medium with dialyzed fetal bovine serum (HPLM+ds) (AID 1963879). Note: series mostly up to about 46 µM; nearly all actives have a fitted effect of over 35% in size. Conditions: Potency: viability. In a few lines:
as §1

Test [5] is described as follows: Quantitative highthroughput screen to assess conditional lethalithy of P12 Ichikawa cells grown in RPMI1640 with dialyzed fetal bovine serum (RPMI+ds) (AID 1963880).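 Note: 100% = DMSO wells and 0% = empty wells on each plate; nearly all actives have a fitted effect of over 35% in size.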 The following applies: Potency: P12-Ichikawa viability. Put shortly: as §1
Test [6] is described as follows: Quantitative highthroughput screen to assess conditional lethalithy of P12 Ichikawa cells grown in RPMI1640 with untreated serum (RPMI+s) (AID 1963881).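 For viability: series mostly up to about 46 µM; 100% = DMSO wells and 0% = empty wells without cells.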 Note: nearly all actives have a fitted effect of over 35% in size. Note: potency is the fitted concentration of half-maximal effect. Conditions: Potency: viability. Put shortly: as §1
Test [7] in a line: Quantitative highthroughput screen to assess conditional lethalithy of SEM cells grown in RPMI1640 with unreated serum (RPMI+s) (AID 1963883).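 For viability: 100% = DMSO wells and 0% = empty wells without cells.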 Note: nearly all actives have a fitted effect of over 35% in size. Note: potency is the fitted concentration of half-maximal effect. In a few lines:
as §1

Test [8] is described as follows: Quantitative highthroughput screen to assess conditional lethalithy of SEM cells grown in RPMI1640 with dialyzed fetal bovine serum (RPMI+ds) (AID 1963884). Put shortly:
as §1

Test [9] is described as follows: Cellular viability qHTS for adrenocortical cancer (ACC) cell line SW-13 (AID 1963989).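 For activity (max response): cells grown in serum-free medium with ITS supplement; % is set by controls: 0 for no effect and ±100 for the full control effect.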 Note: nearly all actives have a fitted effect of over 65% in size. Note: potency is the fitted concentration of half-maximal effect. The following applies: SW-13 ACC cells viability, CellTiter-Glo, 48 h; activity (max response): hits give low values. In a few lines:
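SW-13 cells in ITS-supplemented serum-free DMEM were plated overnight, then exposed for 48 h at 37C to compound titrations (up to 46 uM final). Viability was read by CellTiter-Glo luminescence; four-parameter logistic fits gave IC50 and efficacy.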

Test [10] can be described thus: Cellular viability qHTS for adrenocortical cancer (ACC) cell line NCI-H295R (AID 1963990). Note: nearly all actives have a fitted effect of over 60% in size. Note: potency is the fitted concentration of half-maximal effect. In a few lines: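 Luminescent ATP read-out (CellTiter-Glo, 20 min RT) after 48 h drug exposure of NCI-H295R cells; a titration up to 46 uM final. Data normalized to doxorubicin (100% inhibition) and DMSO (0%); 4-parameter fit gives IC50, max response.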
For orientation: In qHTS, concentration-response curves come from the screen itself.

Test [11] is described as follows: Quantitative highthroughput screen to assess conditional lethalithy of SEM cells grown in Human Plasma-Like Medium with dialyzed fetal bovine serum (HPLM+ds) (AID 1963882). For viability: series mostly up to about 46 µM. Note: nearly all actives have a fitted effect of over 35% in size. Note: potency is the fitted concentration of half-maximal effect. In a few lines:
as §1

In the case of `CC(=O)SC[C@@H](C)C(=O)N1CCC[C@H]1C(=O)N[C@@H](Cc1ccccc1)C(=O)O`, the Potency result in [1], in test [2], in [3], in [4], in test [5] and in test [6] was “inactive” in each case. Moreover, the Potency result in test [7], in test [8] and in test [10] was “inactive” in each case. Also, the activity (max response) in test [9] was 16.6%.
Consider `CN1C(=O)C[C@H](C(=O)N[C@@H](Cc2cnc[nH]2)C(=O)N2CCC[C@@H]2C(N)=O)NC1=O`, for which the Potency entry in test [1], in test [2], in test [3], in [4], in test [5] and in test [6] was “inactive” throughout. Besides, in [10], the Potency result is “inactive”.
For `OC[C@H]1O[C@@H](n2cnc3c2NC=NC[C@@H]3O)C[C@H]1O`, the Potency result in test [1], in test [2], in [3], in test [4], in [5] and in [6] was “inactive” each time. For the same compound, the Potency result in test [11] and in test [8] was “inactive” in each case.
`O=C(NNC(=O)c1ccc(CNS(=O)(=O)c2ccc(F)c(Cl)c2)cc1)c1ccccc1`: the Potency result in test [1], in [2], in test [3], in test [4], in test [5] and in [6] was “inactive” each time. In addition, the Potency result in test [7] is “inactive”.
Turning to `NC(=O)c1cccc(N)c1`, the Potency entry in test [1], in [2], in [3], in test [4], in [5] and in [6] was “inactive” each time. For the same compound, the Potency entry in [11] and in test [10] was “inactive” in each case. For the same compound, the activity (max response) in test [9] was -2.32%.
`COc1ccccc1N1CCN(CCN(C(=O)C2CCCCC2)c2ccccn2)CC1`: the Potency result in test [1], in [2], in test [3], in [4], in test [5] and in test [6] was “inactive” each time. Further, the Potency result in test [7], in test [8] and in test [10] was “inactive” throughout.
With `C[C@H](NC(=O)c1sccc1OCc1ccc(Cl)cc1)c1ccccc1`, the Potency result in [1], in test [2], in [3], in test [4], in [5] and in test [6] was “inactive” each time. For the same compound, the Potency was 25.1 µM (active) in [9] and 28.2 µM (active) in [10].
For `NC[C@@H]1O[C@@H](O[C@H]2[C@@H](O)[C@H](O[C@@H]3[C@@H](O)[C@@H](N)C[C@H](N)[C@H]3O[C@H]3O[C@H](CN)[C@@H](O)[C@@H](O)[C@H]3N)O[C@H]2CO)[C@H](N)[C@@H](O)[C@@H]1O`, the Potency entry in test [1], in test [2], in test [3], in [4], in test [5] and in test [6] was “inactive” in each case. Moreover, the Potency result in test [11] and in test [8] was “inactive” throughout.
With `NS(=O)(=O)c1cc(C(=O)O)c(NCc2ccco2)cc1Cl`, the Potency entry in test [1], in [2], in test [3], in test [4], in test [5] and in test [6] was “inactive” in each case. For the same compound, in test [10], the Potency result is “inactive”. The activity (max response) in test [9] was -1.8%.
On to `Cc1coc2c1C(=O)C(=O)c1c-2ccc2c(C)cccc12`, for which the Potency entry in test [1], in [2], in test [3], in test [4], in [5] and in test [6] was “inactive” in each case. Besides, in [8], the Potency result is “inactive”.
As to `CCOC(=O)[C@H](CCc1ccccc1)N[C@@H](C)C(=O)N1CCCC1C(=O)O` (some centres undefined), the Potency result in test [1], in [2], in [3], in test [4], in [5] and in [11] was “inactive” each time. Moreover, the Potency result in test [7] and in [8] was “inactive” throughout.
On to `Cc1ccc2c(c1)c1c(n2CCc2ccc(C)nc2)CCN(C)C1`, for which the Potency entry in test [1], in [2], in test [3], in test [4], in test [5] and in [11] was “inactive” in each case. In addition, the Potency entry in test [7] is “inactive”.
On to `Cc1nn(C)c2c1C(c1ccc(C(F)(F)F)cc1)C(C#N)=C(N)O2` (centres undefined), for which the Potency result in test [1], in test [2], in test [3], in [4] and in [5] was “inactive” each time. For the same compound, the activity (max response) in [9] was -18.7%.
Turning to `O=C1NC(=O)C(=Cc2ccc(-c3ccc(F)cc3)o2)S1`, the Potency entry in test [1], in test [2], in test [3], in [4], in test [6] and in [11] was “inactive” each time. The Potency entry in test [7] and in [8] was “inactive” in each case.
As for `CCCNS(=O)(=O)Nc1ncnc(OCCOc2ncc(Br)cn2)c1-c1ccc(Br)cc1`, the Potency entry in [1], in test [2], in [3], in [4], in test [5] and in test [11] was “inactive” in each case. Besides, the Potency entry in [10] was “inactive”.
For the compound `O=C(O)[C@H]1O[C@H](Oc2cc3oc(-c4ccccc4)cc(=O)c3c(O)c2O)[C@H](O)[C@@H](O)[C@H]1O`, the Potency result in test [1], in [2], in test [3] and in test [4] was “inactive” throughout. Also, the Potency in test [6], in [11] and in [7] was 18.7 µM (active) each time.
Take `O=C1C[C@@H](c2ccc(O)cc2)Oc2cc(O)cc(O)c21`: the Potency result in test [1], in [2], in [3], in [4], in test [6] and in [11] was “inactive” each time. The Potency entry in [7], in [8] and in test [10] was “inactive” throughout. Besides, the activity (max response) in test [9] is -16.9%.
